Source: PubChem BioAssay (National Center for Advancing Translational Sciences (NCATS))
Compounds with a hit are over-represented: about 2.8% of the library has one in this group of screens.
Pol iota inh: blocks human DNA polymerase iota activity; Potency, µM (top dose mostly 115 µM), inactives show top-dose activity, negative = inhibition, actives largely listed as inhibitors; Q9UNA4; actives 1% (n = 390,000); Pol iota fluorescent replication assay, 10 min; note: potency is the fitted concentration of half-maximal effect
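Pol iota at 10 nM preincubated 15 min with compounds at room temperature; reaction started with fluorescent substrate, 50 nM final. Fluorescence read kinetically at 0 and 10 min; buffer-only wells as negative control.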
PI5P4Ka inh: blocks human PI5P4K alpha kinase activity. P48426. PI5P4Kalpha enzyme, ADP-Glo luminescence, 60 min; stronger effect = lower value. max response, %. actives 1.2% (n = 330,000). AID 652105; active = max response of -50% or lower; inconclusive = between -30% and -50%; inactive = -30% or higher; note: value at the top dose of about 77 µM; % is set by controls: 0 for no effect and ±100 for the full control effect
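Luminescence from ADP-Glo served as readout of PI5P4Kalpha activity in a qHTS format. Reaction: enzyme, substrate, compound, ATP at 5 microM final, 60 min at RT.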
Pol beta inh-1: DNA polymerase beta (human) inhibition. Pol beta primer extension/strand displacement, fluorescence kinetic. Potency, µM (series often up to 114 µM), for inactives: at the highest dose activity change, negative = inhibition, most hits filed as inhibitors. actives 1.3% (n = 340,000). AID 485314; note: potency is the fitted concentration of half-maximal effect; % is set by controls: 0 for no effect and ±100 for the full control effect
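Human Pol beta at 10 nM; strand-displacement substrate 50 nM final. Compound exposure 15 min at room temperature before start, reaction 10 min at room temperature.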
Pol eta inh: DNA polymerase eta (human) inhibition. Q9Y253. recombinant Pol eta, fluorescent DNA replication assay. Potency, µM (doses to about 114 µM), for the others: at the highest dose activity change, negative = inhibition, hits mostly inhibitors. actives 1.2% (n = 390,000); note: potency is the fitted concentration of half-maximal effect; % is set by controls: 0 for no effect and ±100 for the full control effect
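Pol eta at 10 nM preincubated with compounds 15 min at room temperature; reaction started with fluorescent substrate (50 nM final) and read kinetically at 0 and 10 min.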
WRN helicase inh: inhibitors of human WRN helicase; Q14191; WRN helicase unwinding, fluorescent forked duplex, kinetic; Potency, µM (top dose mostly 114 µM), for inactives: top-dose activity change, negative = inhibition, usual class: inhibitors; actives 0.46% (n = 360,000); AID 651768; note: potency is the fitted concentration of half-maximal effect; % is set by controls: 0 for no effect and ±100 for the full control effect; nearly all actives have a fitted effect of over 55% in size
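Fluorescence dequenching readout, ex 525 nm/em 598 nm, kinetic mode: forked duplex DNA (100 nM final) with adjacent fluorophore and quencher unwound by WRN (20 nM final) with 2 mM ATP. Compound preincubation 15 min, room temperature.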
POLK inh: blocks human DNA polymerase kappa activity; AID 588579; Potency, µM (highest dose often 107 µM), for inactives: at the top dose activity, negative = inhibition, most hits filed as inhibitors; purified Pol kappa, fluorescent DNA synthesis assay, 10 min; Q9UBT6; actives 0.53% (n = 400,000); note: potency is the fitted concentration of half-maximal effect; % is set by controls: 0 for no effect and ±100 for the full control effect
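Inhibition of 10 nM Pol kappa is measured by a fluorescent read-out at 0 and 10 min following addition of 50 nM substrate (final), with a 15-min room-temperature compound preincubation.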
Pol beta inh-2: Human Pol beta inhibitor hit validation. Potency, µM, actives largely listed as inhibitors. AID 540280. shares compounds with Pol beta inh-1. actives 87% (n = 250). Pol beta primer extension/strand displacement, fluorescence kinetic; calls by dose curve; note: potency is the fitted concentration of half-maximal effect
Klenow counter: inhibits Klenow fragment polymerase in counter-screen | Klenow exo- polymerase counter-screen, fluorescent DNA substrate | 250 tested, under 10 active | activity change, negative = inhibition, % at 57.1 µM | shares compounds with Pol beta inh-1
HIV RT counter: inhibits HIV-1 reverse transcriptase in counter-screen; shares compounds with Pol beta inh-1; HIV-1 RT polymerase activity, counter-screen; activity % (negative = inhibition, positive = activation), % at 57.1 µM; 250 tested, under 10 active; AID 540301
POLB inh gel: DNA polymerase beta inhibition, radiolabeled validation; shares compounds with Pol beta inh-1; actives 91% (n = 110); AID 540325; radiolabeled primer extension gel assay, phosphorimager; inhibition, % at 10 µM;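 active = inhibition at 10 µM of 30% or more; inconclusive = no clear call, values can overlap the other calls; inactive = inhibition at 10 µM under 30%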
Starred values were filed as active, the others as inactive; ? = inconclusive; / = no result given; [ ] = another dose, or the depositor's remark. Unless noted, calls come from the whole dose curve; as a rule, active = well fitted curve in the direction sought with a large enough effect; inconclusive = small, poorly fitted or top-dose-only effect, or another doubt; inactive = no such curve, though single readings can be large; an effect the other way counts as inactive or inconclusive.

SMILES	Pol iota inh	PI5P4Ka inh	Pol beta inh-1	Pol eta inh	WRN helicase inh	POLK inh	Pol beta inh-2	Klenow counter	HIV RT counter	others
Cc1cc(SCC(=O)NCc2ccc(Cl)cc2)nc(=O)[nH]1	11.4%	/	-25.7%	-4.4%	/	-3.9%[60.1 µM]	/	/	/
O=C(Nc1cccc(-c2nc3ccccc3[nH]2)c1)c1cccc(NC(=O)c2ccco2)c1	?	/	12.6µM*	50.1µM*	-30.2%	?	31.6*	-9.4	62.4
O=C(NCc1cc2ccccc2[nH]1)C1CCC(=O)N(CC2CCCCC2)C1 (stereo not drawn)	/	-26.9	/	-3.9%	1.8%	/	/	/	/
CSc1ncc(CNc2cc([N+](=O)[O-])ccc2C)c(N)n1	-0.8%	/	/	-13.8%	/	-12.0%	/	/	/
O=C(Nc1nnc(SCc2c(Cl)cccc2Cl)s1)C1CC(=O)N(c2ccc3c(c2)OCCO3)C1 (stereo not drawn)	15.8µM*	?	7.08µM*	?	-19.1%[57.1 µM]	?	?	-23.3	4.2
CC(=O)Nc1cccc(C(=O)OCC(=O)NC(=O)C2CCCCC2)c1	44.3%	/	/	/	/	8.4%	/	/	/
COc1ccc(N2CC(C(=O)NC3CCSC3=O)CC2=O)cc1 (stereo not drawn)	14.1%	-0.8	14.3%	-10.3%	5.4%	-9.1%	/	/	/
C=CCn1c(=NC(=O)c2sc3ccccc3c2Cl)sc2cc(S(N)(=O)=O)ccc21	25.9%	1.5	8.91µM*	?	-33.0%[57.1 µM]	?	14.1*	-9.2	44.3
COc1ccc(Cl)cc1CNC[C@H]1O[C@@H](n2cnc3c(=O)[nH]c(N)nc32)[C@H](O)[C@@H]1O	/	-6.7	/	/	2.6%	/	/	/	/
CC(C)CC1C(C#N)=C(N)SC(N)=C1C#N	?	/	?	-13.1%	-21.1%	-3.6%	/	/	/
Cc1cc(C)c(NC(=O)CCCN2C(=O)COc3ccc(C)cc32)c(C)c1	-16.2%	/	?	/	/	-6.6%	/	/	/
CCOc1ccc(C(=O)Nc2ccc(NC(=O)c3ccccc3)c(C)c2)cc1[N+](=O)[O-]	153.2%	10.7	20µM*	-23.1%	-27.6%	-1.7%	17.8*	-2.6	41.6
COc1ccccc1-c1nnc2n1N=C(c1ccc(O)c(O)c1)CS2	12.6µM*	?	3.98µM*	8.91µM*	22.4µM*	25.1µM*	25.1*	-21.7	-14.5	POLB inh gel=36.9*
Cc1cc(=O)[nH]c(SCC(=O)c2ccc(O)c(O)c2)n1	50.1µM*	-16.4	11.2µM*	17.8µM*	-7.7%[11.6 µM]	?	28.2*	-11.6	?	POLB inh gel=15.8
CCCCCCOc1ccc(C(=N)N(CCCC)CCCC)c2ccccc12	/	/	/	/	/	-4.7%[19.4 µM]	/	/	/
Cn1c(SCC(=O)Nc2ccc3c(c2)oc2ccccc23)nnc1-c1ccccc1	?	/	2.24µM*	-19.0%	-6.7%[57.1 µM]	-11.7%	?	-10.5	15.4	POLB inh gel=13.2
Cc1cc(C)c2cc(C#N)c(SCC(=O)NCc3ccco3)nc2c1	?	-24.4	20µM*	?	-29.1%	-7.6%	28.2*	-3.5	4.9	POLB inh gel=85.6*
O=C(Nc1ccc2c(c1)OCO2)C1CCN(C(=O)CSc2ncnc3ccccc23)CC1	?	/	20µM*	79.4µM*	-7.1%[11.6 µM]	-29.1%	35.5*	-7.2	40.0	POLB inh gel=85.5*
